Data reported in a collection of fitness landscapes (doi:10.1126/science.1257360).
The full ranking holds about 140,000 sequences; the median of “enrichment ratio after two sorts for PhoP signalling” is about 0, and the highest 2% start at about 11. What follows is part of a selection rich in the highest values, with near analogues and random picks from the rest.

B1: PhoQ; a variant is named by its letters at X, in order, P23837 (parent)
chain: MKKLLRLFFPLSLRVRFLLATAAVVLVLSLAYGMVALIGYSVSFDKTTFRLLRGESNLFYTLAKWENNKLHVELPENIDKQSPTMTLIYDENGQLLWAQRDVPWLMKMIQPDWLKSNGFHEIEADVNDTSLLLSGDHSIQQQLQEVREDDDDAEMTHSVAVNVYPATSRMPKLTIVVVDTIPVELKSSYMVWSWFIYVLSANLLLVIPLLWVAAWWSLRPIEALAKEVRELEEHNRELLNPATTRELTSLVRNLNRLLKSERERYDKYRTTLTDLTHSLKTPLXXLQXXLRSLRSEKMSVSDAEPVMLEQISRISQQIGYYLHRASMRGGTLLSRELHPVAPLLDNLTSALNKVYQRKGVNISLDISPEISFVGEQNDFVEVMGNVLDNACKYCLEFVEISARQTDEHLYIVVEDDGPGIPLSKREVIFDRGQRVDTLRPGQGVGLAVAREITEQYEGKIVAGESMLGGARMEVIFGRQHSAPKDE

Variants of: B1
Test: enrichment ratio after two sorts for PhoP signalling (ratio (wild type AVST 3.29)); higher = more functional
Settings: with PhoP (E. coli)

Question: With RGMN as the variant, how does the enrichment ratio read?
Answer: ≤ 0.25

Question: Which enrichment ratio does the source give for TGMN here?
Answer: 34.8

Question: How did the enrichment ratio turn out when RHML was run?
Answer: ≤ 0.25

Question: For RVMN, which enrichment ratio is on record?
Answer: ≤ 0.25

Question: Which enrichment ratio does the source give for GNFW here?
Answer: ≤ 0.25

Question: Which enrichment ratio does the source give for LDMA here?
Answer: ≤ 0.25

Question: With ESWV as the variant, how does the enrichment ratio read?
Answer: ≤ 0.25

Question: For KCLD, which enrichment ratio is on record?
Answer: ≤ 0.25

Question: Which enrichment ratio does the source give for RANI here?
Answer: ≤ 0.25

Question: With GSCA as the variant, how does the enrichment ratio read?
Answer: 0.424

Question: With GSCI as the variant, how does the enrichment ratio read?
Answer: 10.8

Question: GSMW was tested. Which enrichment ratio did it give?
Answer: ≤ 0.25

Question: Which enrichment ratio does the source give for GSCS here?
Answer: 5.76

Question: Which enrichment ratio does the source give for GSCL here?
Answer: 21.5

Question: With GSMV as the variant, how does the enrichment ratio read?
Answer: 17.2

Question: For GSCV, which enrichment ratio is on record?
Answer: 16.6

Question: With GSIV as the variant, how does the enrichment ratio read?
Answer: 8.6

Question: How did the enrichment ratio turn out when GSWV was run?
Answer: ≤ 0.25

Question: How did the enrichment ratio turn out when FTHE was run?
Answer: ≤ 0.25

Question: HIYR was tested. Which enrichment ratio did it give?
Answer: ≤ 0.25

Question: With AWLF as the variant, how does the enrichment ratio read?
Answer: ≤ 0.25

Question: Which enrichment ratio does the source give for YRSQ here?
Answer: ≤ 0.25

Question: With HSWV as the variant, how does the enrichment ratio read?
Answer: ≤ 0.25

Question: Which enrichment ratio does the source give for HSMW here?
Answer: ≤ 0.25

Question: HSMH was tested. Which enrichment ratio did it give?
Answer: ≤ 0.25

Question: Which enrichment ratio does the source give for HSMG here?
Answer: 1.29

Question: Which enrichment ratio does the source give for HSMI here?
Answer: 17.4

Question: HSMV was tested. Which enrichment ratio did it give?
Answer: 17

Question: How did the enrichment ratio turn out when WYLH was run?
Answer: ≤ 0.25

Question: With TLFF as the variant, how does the enrichment ratio read?
Answer: ≤ 0.25

Question: Which enrichment ratio does the source give for AINV here?
Answer: ≤ 0.25

Question: With SNRK as the variant, how does the enrichment ratio read?
Answer: ≤ 0.25

Question: QKYP was tested. Which enrichment ratio did it give?
Answer: ≤ 0.25

Question: Which enrichment ratio does the source give for IVDD here?
Answer: ≤ 0.25

Question: For VLPC, which enrichment ratio is on record?
Answer: ≤ 0.25

Question: HDDH was tested. Which enrichment ratio did it give?
Answer: ≤ 0.25

Question: How did the enrichment ratio turn out when WDDD was run?
Answer: ≤ 0.25

Question: TLSC was tested. Which enrichment ratio did it give?
Answer: 8.65

Question: SDSC was tested. Which enrichment ratio did it give?
Answer: 2.35

Question: For YTSC, which enrichment ratio is on record?
Answer: ≤ 0.25

Question: STSC was tested. Which enrichment ratio did it give?
Answer: 11.6

Question: With SRSC as the variant, how does the enrichment ratio read?
Answer: ≤ 0.25

Question: For CMSC, which enrichment ratio is on record?
Answer: 39.5

Question: Which enrichment ratio does the source give for SQSC here?
Answer: 11.7

Question: MMSC was tested. Which enrichment ratio did it give?
Answer: ≤ 0.25

Question: KQSC was tested. Which enrichment ratio did it give?
Answer: ≤ 0.25

Question: For FVKG, which enrichment ratio is on record?
Answer: ≤ 0.25

Question: PVCQ was tested. Which enrichment ratio did it give?
Answer: ≤ 0.25

Question: Which enrichment ratio does the source give for MPMY here?
Answer: ≤ 0.25

Question: With HPTD as the variant, how does the enrichment ratio read?
Answer: ≤ 0.25

Question: MFHP was tested. Which enrichment ratio did it give?
Answer: ≤ 0.25

Question: For IYSH, which enrichment ratio is on record?
Answer: ≤ 0.25

Question: RGAT was tested. Which enrichment ratio did it give?
Answer: ≤ 0.25

Question: AKAH was tested. Which enrichment ratio did it give?
Answer: 4.55

Question: How did the enrichment ratio turn out when GGNY was run?
Answer: ≤ 0.25

Question: Which enrichment ratio does the source give for TGAT here?
Answer: 18.1

Question: For GGNT, which enrichment ratio is on record?
Answer: ≤ 0.25

Question: How did the enrichment ratio turn out when GGAT was run?
Answer: ≤ 0.25

Question: Which enrichment ratio does the source give for RGNY here?
Answer: ≤ 0.25

Question: Which enrichment ratio does the source give for AGAH here?
Answer: 11.2

Question: How did the enrichment ratio turn out when RGNT was run?
Answer: ≤ 0.25

Question: How did the enrichment ratio turn out when TGNY was run?
Answer: 16.9

Question: For TGNT, which enrichment ratio is on record?
Answer: 15.8

Question: For TGAH, which enrichment ratio is on record?
Answer: 9.14

Question: For IMPT, which enrichment ratio is on record?
Answer: ≤ 0.25

Question: Which enrichment ratio does the source give for STPE here?
Answer: ≤ 0.25

Question: Which enrichment ratio does the source give for SDDK here?
Answer: ≤ 0.25

Question: Which enrichment ratio does the source give for DTVG here?
Answer: ≤ 0.25

Question: How did the enrichment ratio turn out when MNVA was run?
Answer: ≤ 0.25

Question: How did the enrichment ratio turn out when LNLH was run?
Answer: ≤ 0.25

Question: With MLMR as the variant, how does the enrichment ratio read?
Answer: ≤ 0.25

Question: How did the enrichment ratio turn out when AGDT was run?
Answer: ≤ 0.25

Question: For CQVY, which enrichment ratio is on record?
Answer: 5.8

Question: With CQWS as the variant, how does the enrichment ratio read?
Answer: ≤ 0.25

Question: Which enrichment ratio does the source give for AGAT here?
Answer: 11.3

Question: CQNY was tested. Which enrichment ratio did it give?
Answer: 12.1

Question: How did the enrichment ratio turn out when AGKR was run?
Answer: ≤ 0.25
